HEK293 cAMP cs: parental HEK293 cAMP activation (counter-screen); parental HEK293 CNG cAMP sensor, membrane potential fluorescence; Potency, µM (top dose mostly 57.1 µM), inactives show at the highest dose activation, usual class: activators; hit rate 2.5% among 73,000; AID 938; note: % of control where 0% means no effect; nearly all actives have a fitted effect of over 55% in size
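Parental HEK 293 cells stably expressing a cAMP-gated CNG channel were loaded with membrane potential dye containing 100 uM RO 20-1724 for 60 min. Compound added for 30 min; depolarization read as fluorescence intensity at 590 nm.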
ERK AVP block: blocks ERK signaling stimulated by vasopressin | HEK293-V1b, vasopressin-stimulated pERK AlphaScreen | Potency, µM (doses to about 57.5 µM), inactives show top-dose activity, negative = inhibition, actives largely listed as inhibitors | hit rate 0.99% among 72,000; note: % is set by controls: 0 for no effect and ±100 for the full control effect; nearly all actives have a fitted effect of over 55% in size
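qHTS, compounds titrated on V1b-expressing HEK293 cells. Preincubation 30 min at 37C, vasopressin 25 nM for 5 min, lysis 10 min, bead incubation 5 hr at room temperature.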
TSHR ag: TSH receptor (human) agonism | P16473 | AID 926 | Potency, µM (series often up to 57.1 µM), for inactives: at the top dose activation, most hits filed as activators | HEK293-CNG-TSHR cells (CNG channel as cAMP sensor), membrane potential dye, cAMP | hit rate 0.48% among 73,000; active = well fitted activation curve with a large enough effect in the main read-out, with a control signal flat, not every such curve was filed as active; inconclusive = small, poorly fitted or top-dose-only effect, or a change in a side signal; inactive = no such curve, though single readings can be large or run the other way; % of control where 0% means no effect;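 note: the control signal comes from parental cells without the receptor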
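HEK 293 cells stably expressing TSHR and a cAMP-gated CNG channel; parental CNG-only cells as counterscreen. Cells preloaded 60 min with membrane potential dye plus 100 uM RO 20-1724, then compound 30 min; fluorescence read at 590 nm.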
Tau filament bind: binders of human tau filaments; P10636; recombinant tau filaments, thioflavin S fluorescence, 15 h; filaments grown with octadecylsulfate alongside compound; Potency, µM (titrated, usually from 57.1 µM), for the others: top-dose activity change, negative = inhibition; hit rate 2% among 71,000; AID 596;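 note: % is set by controls: 0 for no effect and ±100 for the full control effect; actives lower thioflavin S fluorescence by blocking filaments or displacing dye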
Target sequence (P10636 whole entry, looked up): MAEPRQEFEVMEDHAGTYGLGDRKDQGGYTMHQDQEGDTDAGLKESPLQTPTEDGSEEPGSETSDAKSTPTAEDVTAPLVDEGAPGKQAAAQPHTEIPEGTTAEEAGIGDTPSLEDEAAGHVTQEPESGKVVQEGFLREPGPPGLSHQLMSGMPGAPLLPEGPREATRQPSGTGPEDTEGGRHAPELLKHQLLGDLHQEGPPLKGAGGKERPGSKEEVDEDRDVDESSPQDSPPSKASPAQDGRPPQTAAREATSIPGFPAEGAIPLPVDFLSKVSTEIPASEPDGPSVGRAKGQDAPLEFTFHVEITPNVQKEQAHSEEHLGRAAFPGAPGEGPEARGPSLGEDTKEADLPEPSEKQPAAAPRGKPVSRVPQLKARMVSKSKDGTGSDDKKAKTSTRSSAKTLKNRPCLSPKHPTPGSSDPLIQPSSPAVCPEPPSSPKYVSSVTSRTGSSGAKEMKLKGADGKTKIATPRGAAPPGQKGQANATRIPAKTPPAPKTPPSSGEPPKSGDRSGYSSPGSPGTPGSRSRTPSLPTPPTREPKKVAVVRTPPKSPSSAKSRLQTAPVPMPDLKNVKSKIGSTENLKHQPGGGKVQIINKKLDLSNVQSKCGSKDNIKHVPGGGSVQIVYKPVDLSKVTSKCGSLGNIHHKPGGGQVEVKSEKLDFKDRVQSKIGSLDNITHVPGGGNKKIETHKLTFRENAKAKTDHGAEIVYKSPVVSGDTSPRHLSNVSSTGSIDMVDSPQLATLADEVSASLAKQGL
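His-tagged recombinant human tau (exons 2, 3, 10; 1 uM final) fibrillized with 30 uM sodium octadecylsulfate, 15 h at 37 C, in pH 7.4 HEPES buffer with 10 uM thioflavine S and 5 mM DTT. Reduced ThS fluorescence (450/510 nm) marks activity.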
CRE-bla Fsk: modulators of forskolin-stimulated CRE signaling in CHO cells | hit rate 2.5% among 71,000 | CHO CRE-bla reporter (cAMP response element driving beta-lactamase), forskolin EC10, beta-lactamase ratio | Potency, µM (highest dose often 38.2 µM), inactives show top-dose activity change, negative = inhibition, most hits filed as activators; active = well fitted activation curve with a large enough effect in the signal ratio, with a control signal flat, not every such curve was filed as active; inconclusive = small, poorly fitted or top-dose-only effect, or effect the other way, or a change in a side signal; the % refers to the signal ratio; note: % of control where 0% means no effect
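Modulation of forskolin signalling: compounds in titration series added with EC10 NKH 477 to CHO cells carrying a CRE-driven beta-lactamase reporter, 3 h, 37C. CCF4 FRET ratio (460/530 nm, ex 405 nm) gives %activity and AC50.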
* marks the source's active call; other numbers are inactive results; i = inactive; ? = inconclusive; · = not tested or not shown; ! = a repeat was not active; [ ] = another dose, or the depositor's remark. A selection: hits, their analogues and other compounds. The true share with any hit is near 7.4%. Unless noted, calls come from the whole dose curve; as a rule, active = well fitted curve in the direction sought with a large enough effect; inconclusive = small, poorly fitted or top-dose-only effect, or another doubt; inactive = no such curve, though single readings can be large; an effect the other way counts as inactive or inconclusive. Potency is the fitted concentration of half-maximal effect.

SMILES | HEK293 cAMP cs | ERK AVP block | TSHR ag | Tau filament bind | CRE-bla Fsk
CCCn1c(-c2ccc(OC)cc2)nc2ccccc21 | 25µM* | -25% | ? | 4% | 0%
COc1ccc(-c2ncc3ccccn23)cc1 | -3% | -16% | -6% | 20µM* | 2%
CCOC(=O)C1=C(C)OC(N)=C(C#N)C1C1CCCCC1 (configuration not stated) | 25µM* | -24% | ? | -4% | -2%
Cc1ccc(-n2c(=O)c(C#N)cc3c(=O)n4ccccc4nc32)cc1 | -2% | 22% | 0% | -1% | 2.5µM*
Cn1c(=O)c(-c2ccc(Cl)cc2)nc2cnc(Oc3ccccc3)nc21 | 14% | 7% | 5% | ? | 3.2µM*
Cc1cnc(C(=O)Nc2ccc(-n3cnnn3)cc2)cn1 | ? | -11% | ? | -5% | 1%
Cn1c(=O)c(C(=O)c2ccccc2)nc2ccccc21 | 6% | -23% | 7% | -14% | 3%
O=C1c2oc3ccccc3c(=O)c2C(c2cccc(Br)c2)N1Cc1ccco1 (configuration not stated) | 13µM* | -26% | ? | -9% | -24%
COc1ccc(CNc2ncnc3ccc(-c4cccc(C#N)c4)cc23)c(OC)c1 | 18% | 5% | 16% | i | 0.79µM*
COCC(=O)NCc1ccc2c(c1)OCO2 | 13% | -10% | -6% | -11% | -5%
Nc1c(C(=O)c2cccs2)oc2ccccc12 | 1% | 4% | 0% | ? | ?
Cc1cc(=O)oc2cc(OC(C)C(=O)N3CCCc4ccccc43)ccc12 (configuration not stated) | 25µM* | -25% | ? | 7% | 5%
NCC[C@H](N)C(=O)O | -28%[11.4 µM] | 7%[11.5 µM] | 3%[11.4 µM] | 3%[11.4 µM] | 9%[7.6 µM]
CCCCCCn1c(N2CCN(c3cccc(Cl)c3)CC2)nc2c1c(=O)[nH]c(=O)n2C | ? | -18% | ? | 4% | ?
CCOC(=O)N1CCC(NC(=O)c2cc3c(C)nc4ccccc4c3o2)CC1 | 0% | 25µM* | -1% | 21% | ?
CCOC(=O)c1cn(-c2ccccc2)nc1-c1ccncc1 | 4% | ? | 23% | 8% | 10µM*
O=C1C=C(Nc2nc(C(=O)O)cc(=O)[nH]2)c2ccccc2C1=O | 2%[11.4 µM] | 4%[11.5 µM] | -2%[11.4 µM] | 15%[11.4 µM] | 6%[7.6 µM]
Cc1cc(=O)[nH]c(SCC(=O)N2CCCCCC2)n1 | 7% | -1% | -4% | 1% | 8%
CC(C)=NOCc1ccc(-c2cn([C@@H]3COC[C@@H]3O)nn2)cc1 | -2%[11.4 µM] | 12%[11.5 µM] | -6%[11.4 µM] | · | ·
N#Cc1ccc(CN2CCCC3(CCN(S(=O)(=O)c4ccccc4)CC3)C2)cc1 | 13µM* | 19% | ? | 14% | -3%
CCOC(=O)CSc1nc2ccccc2n1CC(=O)N(C(C)C)C(C)C | 18% | -12% | 14% | 12% | -6%
COC(=O)[C@@]1(Cc2ccc(F)cc2)[C@H]2c3cc(C(=O)N4CCCC4)n(Cc4ccccc4)c3C[C@H]2CN1C(=O)c1ccccc1 | ? | -6% | ? | 17% | -1%
Oc1cccc(Nc2ccccc2)c1 | -17% | 2% | ? | -14% | -4%
CC(/C=C/C=C(C)/C=C/C(=O)O)=C\C=C\C=C(C)\C=C\C=C(C)\C=C\C(=O)O | 31% | -1% | 0% | 3.2µM* | ?
CN1CCN(S(=O)(=O)c2ccc(N)cc2)CC1 | 19% | · | -4% | -10% | 25%
SMILES | HEK293 cAMP cs | ERK AVP block | TSHR ag | Tau filament bind | CRE-bla Fsk
N#C/C(=C\c1ccc(O)c(O)c1)C(=O)NCCc1ccccc1 | ? | ? | ? | 20% | ?
O=C(O)CSc1ccc([N+](=O)[O-])cc1[N+](=O)[O-] | 11%[11.4 µM] | -2%[11.5 µM] | 5%[11.4 µM] | 7%[11.4 µM] | 11%[7.6 µM]
N#CCCN1CCN(C(=S)c2ccc(-c3cc(Cl)ccc3Cl)o2)CC1 | ? | -5% | ? | 2.5µM* | 11%
COC(=O)c1c(-c2ccc(F)cc2)csc1NC(=O)c1ccco1 | 4µM* | 0% | ? | i[11.4 µM] | 0.4µM*
O=C(O)c1ccc(C(=O)c2ccccc2)c(C(=O)O)c1 | 7%[11.4 µM] | 15%[11.5 µM] | -1%[11.4 µM] | 8%[11.4 µM] | 4%[7.6 µM]
NS(=O)(=O)c1ccc(N=Nc2ncccc2O)cc1 | -5%[11.4 µM] | -12%[11.5 µM] | -4%[11.4 µM] | -15%[11.4 µM] | -4%[7.6 µM]
N#CCSc1nnc(COc2cccc3ccccc23)n1-c1cccc(Cl)c1 | 27% | -27% | 8% | 34% | ?
Cc1ccc(S(=O)(=O)OC2CCN(C)CC2)cc1 | 1%[11.4 µM] | 4%[11.5 µM] | -3%[11.4 µM] | -3%[11.4 µM] | ?
Cn1c(=N)c(S(=O)(=O)c2ccc(F)cc2)cc2c(=O)n3ccccc3nc21 | -15% | -12% | -14% | -10% | 1.6µM*
c1ncc(-c2ccc3c(c2)OCO3)c(NCCc2cnc[nH]2)n1 | 8% | 3% | 1% | 4% | ?
COc1ccc(OC)c(NC2=NC3(CCCC3)N=C(N)N2)c1 | 2% | -9% | 2% | 3% | 8%
COc1ccc(CNc2nc(-c3cccc(C#N)c3)nc3ccccc23)c(OC)c1 | ? | 4% | ? | 35% | 2µM*
Cc1ccc(CNc2cc(-c3nn4c(C)nnc4s3)ccc2C)s1 | 12% | ? | · | 132% | 20µM*
c1ccc2c(c1)nnn1c3ccccc3nc21 | 11% | -19% | 2% | 7.9µM* | 10µM*
CCN(CCO)C[C@H]1CCC[C@H]2CCCC[C@@H]21 | 0%[11.4 µM] | 13%[11.5 µM] | 4%[11.4 µM] | -6%[11.4 µM] | -1%[7.6 µM]
N#CCSc1nc2scc(-c3cccs3)c2c(=O)n1CCc1ccccc1 | 6% | 22% | 12% | 79% | 2.5µM*
N#CCSc1nnc(COc2cccc3ccccc23)n1-c1ccccc1 | 13µM* | -11% | ? | 291% | -4%
Cc1ccccc1-n1nnnc1SCc1csc(-c2ccccc2)n1 | 3.2µM* | 7% | ? | 14% | 0%
COc1ccccc1-n1nc(C(=O)Nc2ccc3c(c2)OCO3)c2ccccc2c1=O | 25% | -1% | 11% | 30% | ?
CN[C@H](CC(=O)O)C(=O)O | 0% | 19% | 0.79µM*! | -26% | 2%
CCN(CC)Cc1cc(Nc2ccnc3cc(Cl)ccc23)ccc1O | 3%[25.6 µM] | -6%[25.7 µM] | -17%[25.6 µM] | 3.2µM* | 5%[17.1 µM]

Screens (PubChem BioAssay)
